# Source: PubChem BioAssay (NCI)
# This is part of a sample that, as a whole, favours compounds with a hit. Of some 83,000 tested, about 20% had one in any assay.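 Activity criterion: percent growth below 10, measured after cells in 96-well plates were exposed to a single compound concentration for 48 hours.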 Calls of active or inactive are those of the source.
# System: HCT-116 colon
# Assay: NCI-60 one-dose screen, 48 h (100 = growth as untreated, 0 = no growth, -100 = all killed)
# Conditions: 10 µM unless noted
# Method: Growth inhibition of the HCT-116 human tumor cell line is measured as a screen for anti-cancer activity. Cells are grown in 96 well plates and exposed to the test compound for 48 hours. Compounds are tested at a single concentration, which is 10^-5 M for most compounds. The reported endpoint is percent growth (GI% or GIPRCNT), where numbers from 0 - 100% represent growth inhibition, and numbers from -100% - 0 represent cell death. For example, a value of 40 represents 60% growth inhibition. A value of 0 means no net growth occurred over the course of the experiment. A value of -40 indicates 40% of cells at the beginning of the experiment died by the end of the experiment. A value of -100 means all cells are dead at the end of the experiment.
# NCI-60 Human Tumor Cell Lines Screen was performed using the standard one-dose NCI protocol, which is described in more detail at https://dtp.cancer.gov/discovery_development/nci-60/default.htm.
# Compounds with GIPRCNT values below 10 were considered active. Activity score was based on GIPRCNT using the following formula: […]
# Score is 0 for GIPRCNT values of 100 or above, 50 for GIPRCNT values of 0, and 100 for GIPRCNT values of -100.
row,Structure (SMILES),growth
1,COc1ccc(N2CCN(C(=O)c3sc4nc(C)c(Br)c(C)c4c3N)CC2)cc1,99% (inactive)
2,CN(Cc1cnc2nc(N)nc(N)c2n1)c1ccc(C(=O)NC(CCC(=O)O)C(=O)O)cc1Br (stereo not given),19.8% (inactive)
3,O=C(Cc1ccc(NC(=O)c2cccc(Cl)c2)cc1)NCc1ccccc1,25.3% (inactive)
4,CN(Cc1ccccc1)c1nc(Cl)c(C2CC(c3ccccc3)=NN2c2ccccc2)s1 (stereo not given),77.7% (inactive)
5,COc1ccc(C2=NN(C(C)=O)C(c3cn(-c4ccccc4)nc3-c3ccc(Cl)cc3)C2)cc1 (stereo not given),-11.6% (active)
6,CN1CCN(c2ccc(NC(=O)c3cncnc3Nc3ccc(OCc4cccc(F)c4)c(Cl)c3)cc2)CC1,17.4% (inactive)
7,O=C(CC(=O)Nc1cccc(C(=O)O)c1)Nc1cccc(C(=O)O)c1,94.3% (inactive)
8,CN1CCN(Cc2ccc(NC(=O)c3cncc(C#Cc4cnc(N)c5ccc(F)cc45)c3)cc2C(F)(F)F)CC1,-90.9% (active)
9,Cc1cccc[n+]1C1c2ccccc2-c2ccccc21,78.5% (inactive)
10,CC/C=C\C[C@H](O)C/C=C1/C(=O)C=C[C@@H]1C/C=C\CCCC(=O)O,8.9% (active)
11,CN(C)CCCC1(c2ccc(F)cc2)OCc2cc(-c3cc4ccccc4s3)ccc21 (stereo not given),-80.6% (active)
12,O=C(O)c1cn(C2CC2)c2cc(N3CCN(C(=O)Nc4nc(-c5ccc(Br)cc5)cs4)CC3)c(F)cc2c1=O,18.5% (inactive)
13,O=C1C(Nc2ccccn2)=C(I)C(=O)c2ncccc21,-62.2% (active)
14,COc1cc(/C=C2\CN(S(=O)(=O)c3ccccc3)C/C(=C\c3cc(CN4CCCCC4)c(O)c(OC)c3)C2=O)cc(CN2CCCCC2)c1O,-67.4% (active)
15,CN1CCN(c2ccc3nc4c(nc3c2C(F)(F)F)C(=O)c2ncccc2C4=O)CC1,0.984% (active)
16,CC(=O)/C(=C/c1ccc([N+](=O)[O-])cc1)C(=O)c1ccccc1,35.7% (inactive)
17,COc1ccc2[nH]cc(-c3nc(-c4c[nH]c5c(Cl)nccc45)cs3)c2c1,36.4% (inactive)
18,Cc1cccc2c1C[C@@]1(C2=O)C(c2ccc(C(C)(C)C)cc2)=NOS1=O (stereo not given in full),91.6% (inactive)
19,CCCn1nc(C(=O)N(C)Cc2ccccc2)c2c1CCC(N1CCc3ccccc31)C2 (stereo not given),77.8% (inactive)
20,CSc1nn2c(-c3ccc4ccccc4c3)ccnc2c1C#N,-38.1% (active)

row,Structure (SMILES),growth
1,COc1ccc(/C(C)=C(/c2ccc(OCCCN(C)C)cc2)c2ccc(OC(=O)c3ccccc3)cc2)cc1,48.6% (inactive)
2,N#CC1=C(N)Oc2ccc3ccccc3c2C1c1ccc([N+](=O)[O-])cc1 (stereo not given),85.5% (inactive)
3,Nc1ncnc2c1N=C(c1ccc3c(c1)OCO3)CC(c1cccc(Nc3ccnc4cc(C(F)(F)F)ccc34)c1)N2 (stereo not given),70.3% (inactive)
4,CC(=O)OC(c1ccccc1)C1CCOC1=O (stereo not given),101% (inactive)
5,O=c1c2c3c(sc2n2c(-c4cc(-c5ccccc5)no4)nnc2n1Cc1ccccc1)CCCC3,81.6% (inactive)
6,C=C1C(=O)O[C@H]2[C@H]1CC/C(Cn1cc(CCC)nn1)=C\CC[C@@]1(C)O[C@@H]21,-55.7% (active)
7,COc1cccc(/C=C/C(=O)c2cccc(Nc3nc(Nc4ccccc4)nc(Nc4ccccc4)n3)c2)c1,12.8% (inactive)
8,COc1ccc2c(c1)/C(=N/c1n[nH]c(=S)s1)C(=O)N2,103% (inactive)
9,O=c1ccc(=O)n(-c2nc(-c3ccc([N+](=O)[O-])cc3)cs2)[nH]1,95.2% (inactive)
10,O=C1/C(=C/c2ccc(O)c(O)c2)COc2ccc(-c3ccccc3)cc21,12.7% (inactive)
11,Clc1ccccc1-c1cnn2cc(-c3ccccc3)cnc12,69% (inactive)
12,COc1ccc2nc(Cl)c(/C=C3\CC(c4ccccc4)=NN(c4ccccc4)C3=O)cc2c1,54.1% (inactive)
13,CC1CCN(C(=S)SCC(=O)NC(=O)c2ccccc2)CC1,109% (inactive)
14,O=C(Nc1cc(Cl)ccc1O)c1cccc(Nc2ccnc(C(F)(F)F)c2)c1,26.1% (inactive)
15,COc1ccc(Nc2ncccc2/C=C/C(=O)c2cc(OC)c(OC)c(OC)c2)cc1,-50.2% (active)
16,CCCCCN(CCCCC)CC(O)c1cc(C)c2ccc3cc(C(C)C)ccc3c2c1 (stereo not given),-84.8% (active)
17,C=C1C(=O)O[C@H]2[C@H]1CC/C(COC(=O)/C=C/C(=O)OC/C1=C/CC[C@@]3(C)O[C@H]3[C@H]3OC(=O)C(=C)[C@@H]3CC1)=C\CC[C@@]1(C)O[C@@H]21,2.7% (active)
18,O=C(N=Nc1c(O)[nH]c2ccccc12)Nc1ccc(F)cc1,82% (inactive)
19,Oc1c(CN2CCOCC2)cc(COCc2ccccc2)c2cccnc12,21.6% (inactive)
20,COC(=O)CC[C@@H]1O[C@@H](c2ccc(F)cc2)[C@@H](O)[C@H]1O,89.3% (inactive)
